Results: PubChem BioAssay (EPA / NIEHS)
Calls of active or inactive are those of the source. Rule for the calls: active = hit-call score of the fitted dose curve at least 0.9, where 1 is the maximum; inactive = score below 0.9.

Experiments:
[1] = read-out: Tissue plasminogen activator (tPA), PLAT (gene 5327); test: BSK_BE3C_tPA: BioMAP Diversity Plus: BE3C Assay for Tissue plasminogen activator (tPA) Biomarker Activity (AID 2283041); settings: primary human bronchial epithelial cells; actives raise or lower the signal
Method in brief: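 ELISA read-out of tPA on human primary bronchial epithelial cells, 24 h post-dosing; bidirectional fit vs DMSO negative control/baseline.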

[2] = read-out: Interleukin-8 (IL8), CXCL8 (gene 3576); test: BSK_CASM3C_IL8: BioMAP Diversity Plus: CASM3C Assay for Interleukin-8 (IL8) Biomarker Activity (AID 2283042); settings: primary human coronary artery smooth muscle cells; actives raise or lower the signal;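 note: IL-8 protein level quantified by ELISA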
[3] = read-out: Human Leukocyte Antigen - DR isotype (HLADR), HLA-DRA (gene 3122); test: BSK_CASM3C_HLADR: BioMAP Diversity Plus: CASM3C Assay for Human Leukocyte Antigen - DR isotype (HLADR) Biomarker Activity (AID 2283043); settings: primary human coronary artery smooth muscle cells; actives raise or lower the signal;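 note: cell-surface HLA-DR protein level quantified by ELISA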
[4] = read-out: Low-density lipoprotein receptor (LDLR), LDLR (gene 3949); test: BSK_CASM3C_LDLR: BioMAP Diversity Plus: CASM3C Assay for Low-density lipoprotein receptor (LDLR) Biomarker Activity (AID 2283045); settings: primary human coronary artery smooth muscle cells; actives raise or lower the signal;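 note: LDLR protein level on the cell surface quantified by ELISA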
[5] = read-out: Monocyte Chemoattractant Protein-1 (MCP1), CCL2 (gene 6347); test: BSK_CASM3C_MCP1: BioMAP Diversity Plus: CASM3C Assay for Monocyte Chemoattractant Protein-1 (MCP1) Biomarker Activity (AID 2283046); settings: primary human coronary artery smooth muscle cells; actives raise or lower the signal;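 note: MCP-1 level quantified by ELISA 24 h after dosing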
[6] = BSK_CASM3C_Proliferation: Cell Proliferation Assessment in the BioMAP Diversity Plus: CASM3C Assay (AID 2283047); settings: primary human coronary artery smooth muscle cells;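 note: sulforhodamine B total protein stain as relative cell number at 560 nm; sub-confluent cells exposed 48 h before staining; fitted both ways against DMSO so gain or loss of cell number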
[7] = read-out: Monokine induced gamma interferon (MIG), CXCL9 (gene 4283); test: BSK_CASM3C_MIG: BioMAP Diversity Plus: CASM3C Assay for Monokine induced gamma interferon (MIG) Biomarker Activity (AID 2283048); settings: primary human coronary artery smooth muscle cells; actives raise or lower the signal;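 note: MIG protein level measured by ELISA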
[8] = read-out: serum amyloid A (SAA), SAA1 (gene 6288); test: BSK_CASM3C_SAA: BioMAP Diversity Plus: CASM3C Assay for serum amyloid A (SAA) Biomarker Activity (AID 2283049); settings: primary human coronary artery smooth muscle cells; actives raise or lower the signal;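 note: SAA protein level quantified by ELISA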
[9] = BSK_CASM3C_SRB: Viability Assessment in the BioMAP Diversity Plus: CASM3C Assay (AID 2283050); settings: primary human coronary artery smooth muscle cells;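 note: total protein by SRB staining as cytotoxicity measure in parallel cultures; cells exposed to compound for 24 h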
[10] = read-out: Thrombomodulin, THBD (gene 7056); test: BSK_CASM3C_Thrombomodulin: BioMAP Diversity Plus: CASM3C Assay for Thrombomodulin Biomarker Activity (AID 2283051); settings: primary human coronary artery smooth muscle cells; actives raise or lower the signal;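 note: thrombomodulin protein level measured by ELISA 24 h after dosing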
[11] = read-out: Tissue Factor, F3 (gene 2152); test: BSK_CASM3C_TissueFactor: BioMAP Diversity Plus: CASM3C Assay for Tissue Factor Biomarker Activity (AID 2283052); settings: primary human coronary artery smooth muscle cells; actives raise or lower the signal;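 note: cell surface tissue factor protein level read by ELISA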
[12] = read-out: Interferon-gamma inducible Protein 10 (IP10), CXCL10 (gene 3627); test: BSK_hDFCGF_IP10: BioMAP Diversity Plus: hDFCGF Assay for Interferon-gamma inducible Protein 10 (IP10) Biomarker Activity (AID 2283053); settings: primary human foreskin fibroblasts; actives raise or lower the signal
Method in brief: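 ELISA read-out of IP-10 (CXCL10) from primary human skin fibroblasts, 24 h after compound addition. Gain or loss of signal versus DMSO baseline, bidirectional curve fitting.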

[13] = read-out: Urokinase-type plasminogen activator receptor (uPAR), PLAUR (gene 5329); test: BSK_CASM3C_uPAR: BioMAP Diversity Plus: CASM3C Assay for Urokinase-type plasminogen activator receptor (uPAR) Biomarker Activity (AID 2283054); settings: primary human coronary artery smooth muscle cells; actives raise or lower the signal;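 note: cell-surface uPAR protein level quantified by ELISA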
[14] = read-out: Vascular cell adhesion molecule 1 (VCAM1), VCAM1 (gene 7412); test: BSK_CASM3C_VCAM1: BioMAP Diversity Plus: CASM3C Assay for Vascular cell adhesion molecule 1 (VCAM1) Biomarker Activity (AID 2283055); settings: primary human coronary artery smooth muscle cells; actives raise or lower the signal;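 note: VCAM-1 protein level quantified by ELISA on the cells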
[15] = read-out: Collagen III, COL3A1 (gene 1281); test: BSK_hDFCGF_CollagenIII: BioMAP Diversity Plus: hDFCGF Assay for Collagen III Biomarker Activity (AID 2283056); settings: primary human foreskin fibroblasts; actives raise or lower the signal
Method in brief: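 Response relative to DMSO, fitted in both directions, reflects ELISA-measured collagen III in human primary skin fibroblasts 24 h after compound addition.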

[16] = read-out: Epidermal growth factor receptor (EGFR), EGFR (gene 1956); test: BSK_hDFCGF_EGFR: BioMAP Diversity Plus: hDFCGF Assay for Epidermal growth factor receptor (EGFR) Biomarker Activity (AID 2283057); settings: primary human foreskin fibroblasts; actives raise or lower the signal
Method in brief: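 ELISA readout of EGFR on human dermal fibroblasts (primary foreskin cells), 24 h post-dosing; bidirectional curve fit vs DMSO baseline, gain or loss of signal scored.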

[17] = read-out: Interleukin-8 (IL8), CXCL8 (gene 3576); test: BSK_hDFCGF_IL8: BioMAP Diversity Plus: hDFCGF Assay for Interleukin-8 (IL8) Biomarker Activity (AID 2283058); settings: primary human foreskin fibroblasts; actives raise or lower the signal
Method in brief: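 Fibroblast monolayers (human foreskin, hDFCGF) received test chemical for 24 h before ELISA detection of IL-8; either increases or decreases relative to DMSO count as activity.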

[18] = BSK_hDFCGF_Proliferation: Cell Proliferation Assessment in the BioMAP Diversity Plus: hDFCGF Assay (AID 2283059); settings: primary human foreskin fibroblasts;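 note: curves fitted for both rise and fall of signal versus DMSO baseline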
Method in brief: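 Sub-confluent human foreskin fibroblast cultures receive test chemical […]. Relative cell number is quantified by sulforhodamine B staining (0.1%, after 10% TCA fixation) at 560 nm, with bidirectional fitting referenced to DMSO.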

[19] = read-out: Macrophage colony-stimulating factor (MCSF), CSF1 (gene 1435); test: BSK_CASM3C_MCSF: BioMAP Diversity Plus: CASM3C Assay for Macrophage colony-stimulating factor (MCSF) Biomarker Activity (AID 2283044); settings: primary human coronary artery smooth muscle cells; actives raise or lower the signal;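 note: M-CSF protein amount quantified by ELISA after 24 h exposure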
[20] = read-out: Macrophage colony-stimulating factor (MCSF), CSF1 (gene 1435); test: BSK_hDFCGF_MCSF: BioMAP Diversity Plus: hDFCGF Assay for Macrophage colony-stimulating factor (MCSF) Biomarker Activity (AID 2283060); settings: primary human foreskin fibroblasts; actives raise or lower the signal
Method in brief: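 fibroblasts (human foreskin, primary), 24 h post-dose; M-CSF by ELISA; bidirectional fit, DMSO = baseline.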

Measured: AC50

CC(=O)N1CCN(c2ccc(OC[C@H]3CO[C@](Cn4ccnc4)(c4ccc(Cl)cc4Cl)O3)cc2)CC1
active: [4] 2.94 µM | [6] 28 µM | [12] 33.3 µM | [15] 14 µM | [17] 33.5 µM | [18] 20 µM
inactive: [1] | [2] | [3] | [5] | [7] | [8] | [9] | [10] | [11] | [13] | [14] | [16]

O=c1c(-c2ccc(O)cc2)coc2cc(O)cc(O)c12
inactive: [19] | [4] | [7] | [9] | [11] | [15] | [17] | [20]
active: [1] 9.33 µM | [2] 20 µM | [3] 27.6 µM | [5] 28.6 µM | [6] 11.7 µM | [8] 20 µM | [12] 20 µM | [13] 29.6 µM | [14] 25.7 µM | [18] 11.7 µM

O=C(O)c1ccccc1C(=O)OCc1ccccc1
inactive: [1] | [2] | [3] | [19] | [4] | [5] | [6] | [7] | [8] | [9] | [10] | [11] | [12] | [13] | [14] | [15] | [16] | [17] | [18] | [20]

CCCCCCCCCC(=O)O
inactive: [1] | [2] | [3] | [19] | [4] | [5] | [6] | [7] | [8] | [9] | [10] | [11] | [12] | [13] | [14] | [15] | [16] | [17] | [18] | [20]

O=C(O)Cn1c(=O)n(Cc2ccc(Br)cc2F)c(=O)c2ccc(Cl)cc21
active: [1] 11.5 µM
inactive: [2] | [3] | [19] | [4] | [5] | [6] | [7] | [8] | [9] | [10] | [11] | [12] | [13] | [14] | [15] | [16] | [17] | [18] | [20]

CCCOC(=O)c1cc(O)c(O)c(O)c1
inactive: [1] | [2] | [3] | [19] | [4] | [5] | [7] | [8] | [9] | [10] | [11] | [13] | [14] | [15] | [16] | [17] | [20]
active: [6] 6.82 µM | [12] 20 µM | [18] 8.01 µM

COCC(C)OCC(C)OCC(C)O (stereo not given)
inactive: [1] | [2] | [3] | [19] | [4] | [5] | [6] | [7] | [8] | [9] | [10] | [11] | [12] | [13] | [14] | [15] | [16] | [17] | [18] | [20]

CCCCCc1ccc(N)cc1
active: [12] 20 µM | [16] 0.0546 µM | [18] 9.38 µM
inactive: [1] | [2] | [3] | [19] | [4] | [5] | [6] | [7] | [8] | [9] | [10] | [11] | [13] | [14] | [15] | [17] | [20]

c1ccc(C[n+]2cccc3ccccc32)cc1
inactive: [1] | [2] | [3] | [19] | [4] | [5] | [6] | [7] | [8] | [9] | [10] | [11] | [12] | [13] | [14] | [15] | [16] | [17] | [18] | [20]

CCCCCCCC[Si](OCC)(OCC)OCC
active: [6] 35.4 µM | [15] 20 µM | [18] 28.3 µM
inactive: [1] | [2] | [3] | [19] | [4] | [5] | [7] | [8] | [9] | [10] | [11] | [12] | [13] | [16] | [17] | [20]

CC[C@@H]1C[C@H](N(Cc2cc(C(F)(F)F)cc(C(F)(F)F)c2)C(C)=O)c2cc(C(F)(F)F)ccc2N1C(=O)OC(C)C
active: [4] 1.22 µM | [6] 1.37 µM | [12] 1.22 µM
inactive: [1] | [2] | [3] | [19] | [5] | [7] | [8] | [9] | [10] | [11] | [13] | [14] | [15] | [16] | [17] | [18] | [20]

OCCO
inactive: [1] | [2] | [3] | [19] | [4] | [5] | [6] | [7] | [8] | [9] | [10] | [11] | [12] | [13] | [14] | [15] | [16] | [17] | [20]
active: [18] 20.1 µM

Oc1ccccc1
inactive: [1] | [2] | [3] | [19] | [4] | [5] | [6] | [7] | [8] | [9] | [10] | [11] | [12] | [13] | [14] | [15] | [16] | [17] | [18] | [20]

O=C(O)Cc1cc(I)c(Oc2ccc(O)c(I)c2)c(I)c1
inactive: [2] | [3] | [19] | [4] | [5] | [6] | [7] | [8] | [9] | [10] | [11] | [12] | [13] | [14] | [16] | [17] | [20]
active: [1] 15.9 µM | [15] 8.91 µM | [18] 13.7 µM

COc1cccc([C@H](O)C2CCN(CCc3ccc(F)cc3)CC2)c1OC
inactive: [1] | [2] | [3] | [19] | [4] | [5] | [6] | [7] | [8] | [9] | [10] | [11] | [12] | [13] | [14] | [15] | [16] | [17] | [18] | [20]

Cc1cc2c(cc1C(F)(F)F)N(C(=O)Nc1ccc(Oc3cccnc3C)nc1)CC2
inactive: [1] | [2] | [7] | [8] | [11] | [15] | [16] | [17] | [20]
active: [3] 16.6 µM | [19] 30.6 µM | [4] 3.81 µM | [5] 28.3 µM | [6] 13.8 µM | [9] 26.3 µM | [10] 5.04 µM | [12] 18.4 µM | [13] 25 µM | [14] 31.1 µM | [18] 1.94 µM

Cc1oc2c(NC(=O)c3c(Cl)cccc3Cl)cccc2c1C(C)(C)O
inactive: [2] | [3] | [19] | [5] | [7] | [8] | [9] | [12] | [13] | [14] | [17] | [20]
active: [1] 15.1 µM | [4] 15.6 µM | [6] 20 µM | [10] 26.5 µM | [11] 29.4 µM | [15] 20 µM | [16] 17.3 µM | [18] 14.1 µM
